Measured values: PubChem BioAssay (NCI)
Where “and” joins values, the source holds several entries; their conditions need not be identical. Equal values may be shown once. Compounds without any hit were thinned out: in the full panel of roughly 83,000, 20% have a hit.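 How to read the values: 0–100, growth inhibition (40 = 60% inhibited); 0, no net growth; -100 to 0, cell death (-40 = 40% of starting cells died; -100 = all dead).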 Calls of active or inactive are those of the source. How the source made its calls: active means growth percent below 10; inactive means the rest.

The compounds below were run on MDA-MB-468 breast (assay: NCI-60 one-dose screen, 48 h (100 = growth as untreated, 0 = no growth, -100 = all killed)). Conditions: 10 µM unless noted.

Question: For `CC(=O)N(CCCCCCN(C(C)=O)C(C)=O)C(C)=O`, which growth is on record?
Answer: The growth was 99.2% [100 µM] (inactive).

Question: With `CCOC(=O)c1c(C)nn(CC(O)c2ccccc2)c1NC(=O)Nc1cccc(F)c1` (stereo unspecified) as the compound, how does the growth read?
Answer: Its growth is 82.6% (inactive).

Question: Which growth does the source give for `COc1cccc2ccc(CC(O)(c3ccccc3)c3ccccc3)nc12` here?
Answer: The growth was 46.7% (inactive).

Question: How did the growth turn out when `COc1ccc(-n2c(SCC(=O)Nc3ccc(-c4nc5ccccc5[nH]4)cc3)nc3ccccc3c2=O)cc1` was run?
Answer: Its growth is -88.2% (active).

Question: `COc1cc(NCCCN(CC(C)C)C2CCCC2)c2ncccc2c1` was tested. Which growth did it give?
Answer: The growth was 15.7% (inactive).

Question: For `COc1cc(Nc2nc3ccccc3nc2NS(=O)(=O)c2ccc(NC(=O)c3ccc(C)c(OC)c3)cc2)cc(OC)c1`, which growth is on record?
Answer: The growth was 72.6% (inactive) and -30.3% (active).
